In the supplement of paper PMC12819154, “High-throughput peptide-centric local stability assay extends protein–ligand identification to membrane proteins, tissues and bacteria” (Nature Structural & Molecular Biology, 2025):

These targets were tested with Nc1ncnc2c1ncn2[C@@H]1O[C@H](COP(=O)(O)OP(=O)(O)OP(=O)(O)O)[C@@H](O)[C@H]1O [adenosine 5'-triphosphate] (assay: log2 fold change of tryptic peptide abundance, ligand vs vehicle (limited proteolysis) (log2 ratio); higher = more trypsin-susceptible (destabilized)). Conditions: ligand concentration: 5 mM; sample: E. coli desalted lysate; replicate design: treated before aliquoting.
Procedure: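 HT-PELSA: desalted E. coli K-12 BW25113 lysate (with 12 mM MgCl2) incubated with 5 mM ATP (pH 7) or water for 30 min at 25 C, then a 4 min trypsin pulse at 22 C. Peptides were quantified by DIA-MS (4 replicates). Value is the peptide log2 fold change (treated/control); negative = stabilized. Scale: negative = ligand-stabilized region.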
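Further: lysate desalted by size exclusion to strip endogenous ATP, peptide intensities built from DIA-NN precursor signals, and peptides missing any value discarded before comparison.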

Sequence of UniProt P77555 (P77555 whole entry): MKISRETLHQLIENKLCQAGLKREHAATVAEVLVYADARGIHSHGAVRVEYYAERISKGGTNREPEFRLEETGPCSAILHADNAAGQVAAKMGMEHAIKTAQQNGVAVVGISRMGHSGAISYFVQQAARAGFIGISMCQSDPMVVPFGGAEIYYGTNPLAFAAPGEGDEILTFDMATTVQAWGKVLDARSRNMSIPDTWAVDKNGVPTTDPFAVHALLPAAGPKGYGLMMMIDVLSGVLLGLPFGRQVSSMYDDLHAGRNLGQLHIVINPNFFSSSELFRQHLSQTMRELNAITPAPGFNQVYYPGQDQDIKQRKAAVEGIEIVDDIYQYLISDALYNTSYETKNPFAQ
Sequence of UniProt P03018 (P03018 whole entry): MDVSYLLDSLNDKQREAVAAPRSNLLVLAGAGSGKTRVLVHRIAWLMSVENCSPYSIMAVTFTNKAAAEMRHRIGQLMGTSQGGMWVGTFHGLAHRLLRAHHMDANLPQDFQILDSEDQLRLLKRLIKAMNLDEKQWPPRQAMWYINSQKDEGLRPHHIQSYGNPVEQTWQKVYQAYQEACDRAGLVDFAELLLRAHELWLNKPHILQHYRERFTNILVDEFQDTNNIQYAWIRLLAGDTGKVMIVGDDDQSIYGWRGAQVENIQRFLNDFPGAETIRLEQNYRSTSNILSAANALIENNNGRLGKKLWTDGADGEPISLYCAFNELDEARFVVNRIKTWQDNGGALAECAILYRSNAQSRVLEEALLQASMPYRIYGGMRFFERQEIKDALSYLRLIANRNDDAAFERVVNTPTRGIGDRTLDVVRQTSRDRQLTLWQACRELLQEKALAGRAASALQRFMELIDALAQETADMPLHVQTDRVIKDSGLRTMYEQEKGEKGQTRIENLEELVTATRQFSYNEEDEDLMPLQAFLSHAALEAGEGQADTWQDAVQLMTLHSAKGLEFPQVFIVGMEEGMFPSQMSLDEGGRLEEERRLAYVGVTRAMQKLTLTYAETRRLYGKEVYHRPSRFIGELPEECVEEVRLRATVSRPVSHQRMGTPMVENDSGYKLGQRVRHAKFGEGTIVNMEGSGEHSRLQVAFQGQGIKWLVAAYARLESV
Sequence of UniProt P39325 (P39325 whole entry): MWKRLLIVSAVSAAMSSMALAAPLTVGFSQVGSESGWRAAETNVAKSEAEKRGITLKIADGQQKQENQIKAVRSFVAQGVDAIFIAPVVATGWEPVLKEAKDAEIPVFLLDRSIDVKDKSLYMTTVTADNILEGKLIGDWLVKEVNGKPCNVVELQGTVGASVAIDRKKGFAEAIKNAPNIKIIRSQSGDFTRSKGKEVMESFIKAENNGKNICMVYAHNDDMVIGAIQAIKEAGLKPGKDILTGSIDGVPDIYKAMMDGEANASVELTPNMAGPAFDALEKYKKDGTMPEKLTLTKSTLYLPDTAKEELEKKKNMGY
Sequence of UniProt P77756 (P77756 whole entry): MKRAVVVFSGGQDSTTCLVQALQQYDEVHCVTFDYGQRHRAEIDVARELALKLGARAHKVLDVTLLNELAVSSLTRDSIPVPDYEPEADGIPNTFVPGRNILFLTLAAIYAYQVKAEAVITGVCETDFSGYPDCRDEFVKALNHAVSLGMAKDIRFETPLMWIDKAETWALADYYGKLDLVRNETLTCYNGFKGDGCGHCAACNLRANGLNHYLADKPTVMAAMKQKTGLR
Sequence of UniProt P0AB77 (P0AB77 whole entry): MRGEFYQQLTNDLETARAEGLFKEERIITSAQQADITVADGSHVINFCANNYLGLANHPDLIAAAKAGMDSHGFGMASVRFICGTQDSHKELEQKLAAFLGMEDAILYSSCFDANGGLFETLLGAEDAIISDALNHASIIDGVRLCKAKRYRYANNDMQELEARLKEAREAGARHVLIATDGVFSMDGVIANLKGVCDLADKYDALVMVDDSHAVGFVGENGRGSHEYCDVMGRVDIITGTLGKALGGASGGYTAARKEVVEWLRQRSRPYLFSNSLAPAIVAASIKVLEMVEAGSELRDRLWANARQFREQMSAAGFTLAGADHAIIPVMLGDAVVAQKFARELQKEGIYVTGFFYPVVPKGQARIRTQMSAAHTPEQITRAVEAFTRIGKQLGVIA
Sequence of UniProt P0ACW4 (P0ACW4 whole entry): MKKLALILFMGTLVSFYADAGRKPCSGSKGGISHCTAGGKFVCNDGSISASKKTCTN
Sequence of UniProt P75824 (P75824 whole entry): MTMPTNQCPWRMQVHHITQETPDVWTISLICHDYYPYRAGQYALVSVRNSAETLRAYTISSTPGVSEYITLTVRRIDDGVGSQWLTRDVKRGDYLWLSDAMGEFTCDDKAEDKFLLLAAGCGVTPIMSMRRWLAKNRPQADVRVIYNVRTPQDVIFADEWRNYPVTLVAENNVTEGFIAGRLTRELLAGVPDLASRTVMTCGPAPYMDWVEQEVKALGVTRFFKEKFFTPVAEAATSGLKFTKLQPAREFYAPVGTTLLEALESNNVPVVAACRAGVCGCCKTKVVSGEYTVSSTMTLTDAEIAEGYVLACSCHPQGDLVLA

| Target | log2 fold change |
| --- | --- |
| UniProt P0AB77 (peptide sequence: AGMDSHGFGMASVR, peptide start residue: 67) | -0.449 |
| UniProt P0ACW4 (peptide sequence: GGISHCTAGGK, peptide start residue: 30) | -0.911 |
| UniProt P02359 (peptide sequence: FVNILMVDGK, peptide start residue: 26) | 0.921 |
| UniProt P39325 (peptide sequence: STLYLPDTAKEELEK, peptide start residue: 298) | -1.01 |
| UniProt P03018 (peptide sequence: AHHMDANLPQDFQILDSEDQLR, peptide start residue: 100) | -2.2 |
| UniProt P77756 (peptide sequence: HRAEIDVAR, peptide start residue: 39) | -2.3 |
| UniProt P77555 (peptide sequence: VEYYAER, peptide start residue: 49) | -0.74 |
| UniProt P75824 (peptide sequence: AGVCGCCK, peptide start residue: 275) | 0.616 |
